Assay results: PubChem BioAssay AID686948 (National Center for Advancing Translational Sciences (NCATS), 2013)
The source made the active and inactive calls. The call rests on the fitted dose curve; in most records, active means well fitted inhibition curve with a large enough effect; inactive means flat fitted curve, though single readings scatter.

What follows are molecules tested against Tyrosine-protein kinase Yes (Homo sapiens) (UniProt P07947) (assay: qHTS for small molecule inhibitors of Yes1 kinase: Confirmatory screen on the cherrypicks). Conditions: Recombinant Yes1, ADP-Glo luminescence, poly(E4Y) substrate.
Chain of Tyrosine-protein kinase Yes (Homo sapiens) (P07947 whole entry, looked up): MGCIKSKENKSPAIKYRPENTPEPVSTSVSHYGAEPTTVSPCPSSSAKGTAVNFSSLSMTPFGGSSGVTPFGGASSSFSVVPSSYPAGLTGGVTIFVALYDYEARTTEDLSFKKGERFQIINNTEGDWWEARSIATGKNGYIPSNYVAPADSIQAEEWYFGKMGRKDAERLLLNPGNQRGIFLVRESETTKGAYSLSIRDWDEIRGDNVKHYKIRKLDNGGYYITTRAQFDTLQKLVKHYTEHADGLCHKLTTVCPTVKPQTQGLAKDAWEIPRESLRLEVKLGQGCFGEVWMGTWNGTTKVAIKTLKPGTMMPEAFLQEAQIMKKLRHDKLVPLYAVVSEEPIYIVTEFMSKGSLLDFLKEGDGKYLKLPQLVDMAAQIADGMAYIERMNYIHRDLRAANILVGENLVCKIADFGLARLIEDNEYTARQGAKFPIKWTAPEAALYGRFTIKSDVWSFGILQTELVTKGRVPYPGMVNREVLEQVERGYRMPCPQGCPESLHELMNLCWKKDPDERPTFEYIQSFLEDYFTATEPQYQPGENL
Excerpt: The Src family of non-receptor protein tyrosine kinases contains nine members, including Yes1, Src, Fyn, Lyn, and […]. These kinases have important roles in a variety of cellular functions, such as cell proliferation, survival, and differentiation. Src, the most well characterized member of this family, has been previously identified as a proto-oncogene. […] In melanoma, it has been shown that Yes1, and not other family members, such as Src, is functionally involved in the malignant phenotype. Additionally, a recent study examining the downregulation of Yes1 by shRNA found significant effects on cell survival/growth for basal-like and Her2-positive breast cancers. Despite the potential for Yes1 to be a target for the above-described cancers, there are very few reports on the identification of potent and selective inhibitors of Yes1 kinase. Antagonists of Yes1 would further elucidate Yes1 biology and help to confirm whether Yes1 is a viable target for therapeutic intervention in a variety of cancers. A compound that inhibits Yes1 could be important for the treatment of various cancers in which Yes1 is highly expressed and can also be used as a tool compound to help further elucidate Yes1 biology. To that end, we have developed a sensitive HTS biochemical assay for Yes1 activity. This assay was screened against several small compound libraries to look for modulators of activity. Inhibition is the desired output for this assay. NIH Molecular Libraries Probe Production Centers Network [MLPCN] NIH Chemical Genomics Center [NCGC] MLPCN Grant: MH084681
Two microliter of Yes1 enzyme (columns 1-2, 5-48; Millipore, Billerica, MA) are dispensed into Greiner, white solid-bottom 1536-well assay plates; columns 3 and 4 receive buffer without Yes1 as a control for maximum inhibition. Compounds (23 nL) are then transferred via Kalypsys pin tool equipped with 1536-pin array (10 nL slotted pins, V&P Scientific, San Diego, CA). The library compounds are in columns 5-48 and columns 1-4 serve as controls with DMSO in columns 1, 3 and 4 and 10 mM 1:3 fold serial of dasatinib in column 2. Following addition of compound and a 20 minute incubation, 1 uL of substrate (ATP and poly-E4Y from Sigma-Aldrich, St. Louis, MO) is added, and the biochemical reaction is allowed to progress for 60 minutes at room temperature. The production of ADP is then quantified by the ADP-Glo Kit (Promega, Madison, WI). First, 2 uL of the first kit reagent is added, and the reaction is incubated for 45 minutes; then, 4 uL of the second kit reagent are added and the reaction is incubated for 30 minutes at which time the luminescence is read on a Viewlux plate reader (Perkin-Elmer, Waltham, MA). The final concentration of reagents in the reaction are 4 nM Yes1, 0.1 mM ATP, 100 uM EGTA, 10 mM MgCl2, 0.3 mg/mL poly(E4Y), 50 mM Tris pH 7.5, 1 mM DTT, 150 mM NaCl, 0.01% Brij-35, and 5% glycerol. Data are normalized to DMSO-treated control columns with (maximum signal) and without (minimum signal) enzyme.

Potency, active:
CCN(CC)CCOc1ccc(Nc2ncc3cc(-c4c(Cl)cccc4Cl)c(=O)n(C)c3n2)cc1 0.4 nM
CC(C)Oc1cc(Nc2nc(N[C@@H](C)c3ccc(F)cn3)ncc2Cl)[nH]n1 39.1 nM
Cc1ccc(C(=O)Nc2cccc(C(F)(F)F)c2)cc1-c1ccc2nc(NCCN3CCOCC3)ncc2c1 0.7 nM
CC(NCc1ccc2c(c1)nc(NC(=O)c1ccc(-c3cn[nH]c3)s1)n2CC(C)(C)O)C(C)(C)C (stereo unspecified) 1.7 nM
NC(=O)Nc1cc(-c2ccc(CN3CCOCC3)c(F)c2)sc1C(=O)N[C@H]1CCCNC1 1.7 nM
CN1CCC(CNc2ccc3ncc(-c4cccc(OC(F)(F)F)c4)n3n2)CC1 2770 nM
